# The whole screen tested about 16,000 compounds, of which about 5,100 (32%) were called active. Roughly 25% stayed inconclusive and do not appear here. The call rests on the fitted dose curve; in most records, active means well fitted curve in the direction sought with a large enough effect; inconclusive means small, poorly fitted or top-dose-only effect, or effect the other way; inactive means no such curve, though single readings can be large or run the other way. The list shows a part of the results.
# Target: Cytochrome P450 3A4 (Homo sapiens) (UniProt P08684)
# Sequence (P08684 whole entry, looked up): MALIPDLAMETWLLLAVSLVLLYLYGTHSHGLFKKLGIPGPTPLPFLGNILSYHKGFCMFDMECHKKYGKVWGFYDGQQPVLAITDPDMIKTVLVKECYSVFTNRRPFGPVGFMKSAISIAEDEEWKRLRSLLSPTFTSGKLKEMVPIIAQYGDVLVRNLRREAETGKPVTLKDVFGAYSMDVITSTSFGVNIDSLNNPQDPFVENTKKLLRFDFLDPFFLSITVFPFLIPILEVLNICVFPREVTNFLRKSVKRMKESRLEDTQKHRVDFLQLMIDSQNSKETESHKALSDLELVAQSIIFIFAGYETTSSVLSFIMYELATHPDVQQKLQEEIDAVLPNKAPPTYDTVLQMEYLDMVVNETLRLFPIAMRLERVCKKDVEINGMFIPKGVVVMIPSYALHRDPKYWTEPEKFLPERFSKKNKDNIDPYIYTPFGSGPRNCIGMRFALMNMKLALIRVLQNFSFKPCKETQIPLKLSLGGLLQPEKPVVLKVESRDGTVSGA
# Experiment: Cytochrome panel assay with activity outcomes
# Conditions: recombinant CYP, pro-luciferin dealkylation, luminescence, p450-cyp3a4; series mostly up to 57.1 µM; activity, negative = inhibition: at the top concentration
# On the % scale 0 is the no-effect control and ±100 the full control effect.
Structure (SMILES),"activity, negative = inhibition",AC50
COc1cccc(N2CCN(C(=O)Nc3ccc4c(c3)NC(=O)CO4)CC2)c1,-22.6% (inactive),–
O=C(CSCc1c(Cl)cccc1Cl)NCc1cccnc1,–,3.16 µM (active)
Cn1c(-c2ccc(F)cc2)cnc1NCc1ccc(F)cc1,21.4% (inactive),–
C[N+](C)(N)Cc1csc(-c2ccc(Cl)cc2)n1,-0.841% [at 11.4 µM] (inactive),–
COC(=O)c1c(C)oc2ccc(N(C(=O)c3ccncc3)S(=O)(=O)c3ccccc3)cc12,–,7.08 µM (active)
OC[C@@H]1O[C@H](O)[C@@H](Cl)[C@H](O)[C@@H]1O,0.669% (inactive),–
COc1ccccc1CN1CCCC2(CCN(C(C)=O)CC2)C1,-19% (inactive),–
COc1ccc(C(=O)n2nc(-c3ccccc3)nc2SC)cc1,6.71% (inactive),–
O=C(Oc1ccccc1[N+](=O)[O-])c1cccnc1,-15.4% (inactive),–
CNc1ncnc2ccc(-c3ccccc3OC)cc12,–,20 µM (active)
CN(Cc1ccco1)c1ncncc1-c1ccccc1C(F)(F)F,–,1.26 µM (active)
COc1ccc(C(N)=O)cc1NC(=O)c1cccc(F)c1,7.69% (inactive),–
Cn1cccc1C(=O)N1CCC2(CCCN(c3cccc(-c4ccccc4)c3)C2)CC1,–,10 µM (active)
COc1ccc(-c2nnc(SCc3cccc(C)c3)n2N)cc1,–,10 µM (active)
CN(CCCNC(=O)c1ccc(/C=N/O)nc1)CCCN(C)Cc1ccccc1,2.5% (inactive),–
COc1ccc(CCNC(=O)C2CCN(S(=O)(=O)c3cccc4nsnc34)CC2)cc1OC,–,3.98 µM (active)
Cc1ccc(S(=O)(=O)NCCn2c(C)cc3ccccc32)cc1,–,5.01 µM (active)
CC[C@@H]1CC(=O)N(SC[C@H](N)C(=O)O)C1=O,-4.06% [at 11.4 µM] (inactive),–
O=S(=O)(c1ccc(F)cc1)n1ccc(-c2cnc(-c3ccccc3)s2)n1,–,11.2 µM (active)
Cc1noc(C)c1-c1nccc(NCc2cccs2)n1,–,15.8 µM (active)
C=C(C)COc1ccc2c(c1)CCC1C2CC[C@]2(C)C(=O)/C(=N/O)CC12 (some centres undefined),1.68% [at 11.4 µM] (inactive),–
O=C(O)c1nnsc1-c1csnn1,-19.7% [at 11.4 µM] (inactive),–

Structure (SMILES),"activity, negative = inhibition",AC50
COc1ccc(NC(=O)C(c2ccc(OC)cc2)N(C)C(=O)CNC(C)=O)cc1 (centres undefined),-11.9% (inactive),–
COc1ccc(C(Cl)=C(c2ccc(OC)cc2)c2ccc(OC)cc2)cc1,-23.8% [at 25.6 µM] (inactive),–
Cc1ccc2cc(C(=O)O)c(C)nc2c1,10.8% (inactive),–
O=C(O)CCC(=O)N1CCC[C@H]1C(=O)O,-4.42% (inactive),–
CCCN=C(N)NCCC[C@H](N)C(=O)O,-7.85% (inactive),–
N#Cc1cccc(NC(=O)N2CCCC3(CCN(C(=O)c4cc(C(F)(F)F)cc(C(F)(F)F)c4)CC3)C2)c1,–,10 µM (active)
O=C(O)C[C@H]1OCC=C2C[N@@+]3([O-])CC[C@]45c6ccccc6N[C@@H]4[C@@H]1[C@H]2C[C@H]53,-0.0687% [at 11.4 µM] (inactive),–
c1ccc2c(-c3c[nH]c4ccccc34)c3ccccc3nc2c1,–,8.91 µM (active)
O=C(Nc1cccc2ncccc12)c1ccc(-c2ccc(Br)cc2)o1,–,2.82 µM (active)
CCCCCSc1nncc(=O)[nH]1,2.96% [at 11.4 µM] (inactive),–
C(/C=C/c1ccco1)=N/N1CCN(c2ccccc2)CC1,7.59% (inactive),–
O=C(O)CCC(=O)c1ccc(Cl)cc1,1.22% [at 11.4 µM] (inactive),–
O=C(CCc1ccc(O)cc1)c1c(O)cc(O)cc1O,–,10 µM (active)
OC(c1ccccc1)(c1ccc(F)cc1)C(c1ccccc1)N1CCOCC1 (centres undefined),–,3.98 µM (active)
COc1cc(OC)cc(C(=O)NC(=S)NCCc2ccccc2)c1,–,3.98 µM (active)
Cc1[nH]nc(N2CCCCCC2)c1[N+](=O)[O-],-25.9% (inactive),–
Cn1ccnc1SCC(=O)Nc1sccc1C#N,–,14.1 µM (active)
C/C(=N/NC(=O)c1cccs1)c1ccc(NC(=O)COc2ccc(Cl)cc2Cl)cc1,-10.1% [at 2.29 µM] (inactive),–
Cc1nn(Cc2c(F)c(F)c(F)c(F)c2F)c(C)c1NC(=O)c1c(-c2ccccc2)nn(-c2ccccc2)c1C,–,2.24 µM (active)
COc1ccc(C(=O)CN(C(=O)c2ccc(Cl)cc2)N2C(=O)c3ccccc3C2=O)cc1,–,8.91 µM (active)
CCOc1cc(/C=N/NC(=O)COc2cccc(C)c2)ccc1OC(=O)c1cccs1,–,14.1 µM (active)
C[C@H]1CN(CCO)CCN1c1ccccc1,14.2% [at 11.4 µM] (inactive),–

Structure (SMILES),"activity, negative = inhibition",AC50
COc1ccccc1NC(=O)CN1CCN(C2c3ccccc3-c3ccccc32)CC1,–,12.6 µM (active)
CCNc1ncc2nc(-c3ccccc3)c(=O)n(C)c2n1,-26.1% (inactive),–
COc1ccc(-c2cc(C(=O)NCc3cccnc3)no2)cc1OC,–,2.51 µM (active)
CCO/C(C)=N/n1c2nc3ccccc3nc2c2c(=O)n(CC(C)C)c(C)nc21,–,28.2 µM (active)
Cc1ccccc1S(=O)(=O)O[C@@H]1NS(=O)(=O)c2ccccc21,-3.69% [at 11.4 µM] (inactive),–
CCOC(=O)C1=C(c2ccccc2)N=c2s/c(=C\c3ccc(O)cc3)c(=O)n2C1c1cccs1 (centres undefined),–,3.55 µM (active)
Cc1ccccc1C(=O)N/N=C/c1ccncc1,–,7.08 µM (active)
O=c1[nH]c2ccccc2c2ccccc12,-20.3% (inactive),–
O=C(Nc1cc(C(F)(F)F)ccc1-n1cncn1)c1ccc(Br)cc1,-10.9% [at 2.29 µM] (inactive),–
COC(=O)CSc1ccc2nnc(-c3ccc(F)cc3)n2n1,2.79% (inactive),–
O=S(=O)(Nc1ccc(Cc2ccncc2)cc1)c1ccc(Br)cc1,–,0.355 µM (active)
COc1ccc(C(=O)N2CCC[C@@]3(CCN(Cc4cc(C(F)(F)F)cc(C(F)(F)F)c4)C3)C2)cc1,–,3.16 µM (active)
Cc1ccc(/C=C/c2ccc(=O)n(Cc3ccc(Cl)cc3Cl)n2)cc1,2.15% (inactive),–
CC(=O)NS(=O)(=O)c1ccc(NC(=S)NC(=O)c2ccco2)cc1,-2.27% (inactive),–
CCOc1ccc2c(c1)nc(SCC(=O)c1ccc(Br)s1)n2C,–,6.31 µM (active)
CC1CCN(CC(=O)Nc2cccc([N+](=O)[O-])c2)CC1,-1.85% (inactive),–
COc1cc(Cl)c(C)cc1NC(=O)CNC(=O)Cn1cnc2ccccc2c1=O,11.4% (inactive),–
CSc1nncn1/N=C/c1ccc2c(c1)OCO2,–,8.91 µM (active)
COCCn1c(=O)c(-c2cccc(C#N)c2)nc2cnc(N3CCOCC3)nc21,-1.34% (inactive),–
CC1Cc2ccccc2N1C(=O)CSCC(=O)O (centres undefined),-12.7% (inactive),–
